Test results published in PubChem BioAssay (NCI).
About 83,000 compounds went through this panel and 20% of them were active in at least one assay; those are over-represented in the sample as a whole.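 48-hour exposure, single concentration, 96-well plates; percent growth endpoint where 0 means no net growth. Active: below 10.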 Values without a mark were called inactive. The source made the active and inactive calls.

Tested on: MDA-MB-468 breast
Test: NCI-60 one-dose screen, 48 h (100 = growth as untreated, 0 = no growth, -100 = all killed)
Details: 10 µM unless noted

Row | Compound | growth
1 | CC(=O)c1cccc(OC(=O)c2ccccc2)c1 | 104%
2 | O=C(c1ccc(O)c(C(=O)N2Cc3ccc(OCCC[P+](c4ccccc4)(c4ccccc4)c4ccccc4)cc3C2)c1)N1Cc2cccc(F)c2C1 | 2.97% (active)
3 | CCOC(=O)C1=NN(c2ccccc2)C2=NC(=O)/C(=C\c3cn(-c4ccccc4)nc3-c3cc4ccccc4o3)C(=O)N12 | 111%
4 | Cc1ncc(-c2ccoc2)c(NC2CCCCCC2)n1 | 105%
5 | NS(=O)(=O)c1ccc(CCn2c(SCC(=O)N/N=C/c3cc4ccccc4[nH]3)nc3ccccc3c2=O)cc1 | 60.2%
6 | CC1CCN(CCCCCOc2ccc3oc4ccccc4c(=O)c3c2)CC1 | 41.6%
7 | O=C(NCc1cn(Cc2cccc(Oc3ccccc3)c2)nn1)c1cccnc1NCc1ccc(Cl)cc1 | 17.3%
8 | Cc1ccc2ccc3ccc(C)nc3c2n1.Cc1ccc2ccc3ccc(C)nc3c2n1.Oc1c(Cl)cc(Cl)c2ccc(CN3CCCCC3)nc12.[Ru] | -80% (active)
9 | CCCCCc1ccc(S(=O)(=O)Nc2cccc(-c3csc(NC(=O)CN4CCN(C)CC4)n3)c2)cc1 | 89.5%
10 | O=C1C(=O)c2ccccc2C(O)=C1CCCc1ccc(C2CCCCCC2)cc1 | 5.94% (active)
11 | O=C(Nc1ccc(Cl)c(Cl)c1)Nc1c(Oc2ccc(Cl)c(Cl)c2)ccc(Cl)c1S(=O)(=O)O | -5.92% (active)
12 | CC1CN(c2oc(-c3ccccc3)nc2C#N)CC(C)O1 (stereo not drawn) | 109%
13 | COc1ccc2oc(=O)cc(CN3C(=O)S/C(=C\c4ccc(Cl)cc4)C3=O)c2c1 | 101%
